CHX counter – counter-screen for Shiga toxin inhibitors: cycloheximide protein synthesis inhibition. cell reporter, cycloheximide protein synthesis inhibition counterscreen. 12% of 300,000 active. max response, %; in the data active means max response mostly above about 13%, no sharp cut-off; inactive means mostly below about 14%; further: read at 38.3 µM for the half of the compounds with a filed dose
Shiga inhibitor – Shiga toxin inhibition | Vero cells, Shiga toxin protein synthesis inhibition reporter | inhibition, % at 38.7 µM | 9.2% of 290,000 active; in the data active means inhibition mostly above about 28%, no sharp cut-off; inactive means mostly below about 43%
Pf growth 96h – inhibits malaria parasite growth, 96 h; AID 504834; Potency, µM (highest dose often 28.7 µM), most hits filed as inhibitors; 6.9% of 320,000 active; P. falciparum luciferase reporter growth, 96 h
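Two-generation exposure (96 h) targets delayed-death phenotype. Reporter parasites carrying integrated firefly luciferase, in red cells at 2% hematocrit and 0.05% parasitemia final, kept at 37 C, 5% CO2; luminescence loss indicates inhibition.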
HCMV inh – human cytomegalovirus inhibition; HFF cells, HCMV-luciferase reporter, 72 h; active compounds read low; AID 1259415; activity change, negative = inhibition, % at 57.5 µM; 4.5% of 410,000 active; in the data active means activity change below about -60%; inconclusive means no clear call, values can overlap the other calls; inactive means above about -39%
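Two-dose cell screen: HFF monolayers treated with compounds and infected with luciferase-expressing HCMV at 1 PFU/cell, 72 h at 37C, then lysed for luciferase measurement.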
Pf growth 48h – inhibits P. falciparum growth in the first generation, 48 h | P. falciparum luciferase growth in erythrocytes, 48 h | Potency, µM (highest dose often 28.7 µM), hits mostly inhibitors | 5.9% of 310,000 active | AID 504832
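Luciferase-expressing P. falciparum in infected erythrocytes (2% hematocrit, 0.1% parasitemia final) in RPMI 1640/0.5% Albumax were exposed to compound for 48 hours at 37 C, 5% CO2; growth read as luminescence.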
Of the large screens only hits and unclear results are named; the others gave an inactive call. Shown are actives, neighbours in structure and some others; about 20% of the full set was active somewhere. Unless noted, the call rests on the fitted dose curve; in most records, active means well fitted inhibition curve with a large enough effect; inconclusive means small, poorly fitted or top-dose-only effect, or another doubt; inactive means no such curve, though single readings can be large or run the other way.

COc1ccc2nc(N3CCCC3)[nH]c2c1	CHX counter 19 (no result: Pf growth 96h)
O=C(CSc1nc(C2CC2)nc2sc3c(c12)CCCC3)NCc1ccco1	none
COC(=O)[C@]1(CC(C)C)N[C@H](c2ccc(-c3ccc4c(c3)OCO4)cc2)[C@@H]2C(=O)N(C)C(=O)[C@@H]21	Pf growth 96h 13µM, Pf growth 48h inconclusive (no result: CHX counter, Shiga inhibitor)
COc1cc2c(cc1NC(=O)CC1SC(N3CCCC3)=NC1=O)oc1ccccc12 (stereo not given)	Pf growth 96h 1.2µM, Pf growth 48h 6.6µM
O=C(N/N=C/c1ccco1)c1cnccn1	none
CN(Cc1ccccc1)C(=O)c1nn2cccnc2c1Cl	Pf growth 96h inconclusive, HCMV inh inconclusive
Cc1ccc(S(=O)(=O)/N=C(/NC(=S)Nc2cccc(C)c2)c2ccccc2)cc1	CHX counter 53.8, Shiga inhibitor 76.9 (no result: Pf growth 48h)
COc1ccccc1CNC(=O)COC(=O)c1cccnc1SCC(=O)NCc1ccccc1OC	CHX counter 29, Shiga inhibitor 68
Cc1ccc(C(=O)Nc2cccc([N+](=O)[O-])c2)cc1S(=O)(=O)Nc1ccc(C(=O)O)cc1	Pf growth 96h inconclusive
CCC(C)(C)n1nnnc1C(c1cc2cccc(C)c2[nH]c1=O)N1CCN(C(=O)c2ccco2)CC1 (stereo not given)	Pf growth 48h 1.2µM
CC1(C)CC(=O)C(C=NCCN2CCN(C3CC(=O)N(c4ccc(Br)cc4)C3=O)CC2)=C(O)C1 (stereo not given)	Pf growth 96h 13µM
COc1ccccc1NC(=O)CSc1nc(-c2ccc(C(C)(C)C)cc2)c(C#N)c(=O)[nH]1	none (no result: CHX counter, Shiga inhibitor, Pf growth 96h, Pf growth 48h)
O=C(N=Nc1c(O)[nH]c2ccccc12)c1ccc(CN2CCOCC2)cc1	none
CCOc1ccc(NC(=O)CN2CCCC2c2cccs2)cc1S(=O)(=O)N1CCCCC1 (stereo not given)	Pf growth 96h inconclusive, HCMV inh inconclusive, Pf growth 48h 12µM (no result: CHX counter, Shiga inhibitor)
O=C(Oc1ccc(C(=S)N2CCOCC2)cc1)c1ccccc1	Pf growth 96h inconclusive
COc1cccc(N2CCCn3c2nc2c3c(=O)n(CCN3CCOCC3)c(=O)n2C)c1	none (no result: Pf growth 96h, HCMV inh)
COc1ccc(N=C2SCC(c3ccccc3)=NN2C)cc1	CHX counter 29, Pf growth 48h 2.6µM
Cc1coc(C)c1C(=O)Nc1ccc2ccccc2c1	CHX counter 64, Shiga inhibitor 90
C/C(=N\NC(=O)c1sccc1C)c1cccnc1	CHX counter 41.3, Shiga inhibitor 89.1 (no result: HCMV inh)
CCOc1ccccc1NC(=O)c1cc2c(Cl)nc3ccccc3c2s1	none (no result: CHX counter, Shiga inhibitor, Pf growth 96h, Pf growth 48h)
C[C@H](CO)N1C[C@H](C)[C@@H](CN(C)C(=O)Nc2ccc3c(c2)OCO3)Oc2ccc(NC(=O)CCC(F)(F)F)cc2C1=O	none (no result: CHX counter, Shiga inhibitor, Pf growth 96h, Pf growth 48h)
COc1ccc(C2=Nc3ccc(F)cc3NC(c3cccc(C(F)(F)F)c3)=N2)cc1	none (no result: CHX counter, Shiga inhibitor, Pf growth 96h, Pf growth 48h)
Cc1ccc(C)c(NC(=O)c2cnccn2)c1	Pf growth 96h inconclusive (no result: Shiga inhibitor)
C[C@H](O)[C@@H]1C(=O)N2CCc3c([nH]c4cccc(-c5ccccc5)c34)[C@@H]2C[C@@H]1N(C)C(=O)NC1CCCCC1	none (no result: CHX counter, Shiga inhibitor, Pf growth 96h, Pf growth 48h)
CCN(CC)S(=O)(=O)c1ccc(N2CCOCC2)c(NC(=O)CCOc2ccccc2)c1	Pf growth 96h inconclusive, Pf growth 48h 9.3µM
O=C(O)CCC(=O)Nc1ccccc1C(=O)NC1CCCCC1	none
COc1ccc(S(=O)(=O)N2CCC(C(=O)N3CCc4ccccc4C3)CC2)cc1	Pf growth 48h inconclusive
CC(=O)n1cc(/C=N/NC(=O)c2sc(C)nc2C)c2ccccc21	none
NC(=O)CSc1nnc(COc2cccc3ccccc23)o1	Pf growth 96h 12µM
Cc1cc(CN(C)C(=O)c2cc(COc3ccc(C)c(C)c3)on2)on1	CHX counter 56.2, Shiga inhibitor 63.6
CCOC(=O)c1ccc(N2C(=O)c3n[nH]c(-c4ccco4)c3C2c2ccc(C)cc2)cc1 (stereo not given)	HCMV inh -103 (no result: CHX counter, Shiga inhibitor, Pf growth 96h, Pf growth 48h)
COc1ccccc1CNCc1ccc(OC)c(OC)c1OC	Pf growth 96h 10.4µM
Clc1ccc2oc(-c3ccccc3)nc2c1	CHX counter 46, Shiga inhibitor 107
N=c1n(CCN2CCOCC2)c2ccccc2n1CC(=O)c1ccc(Cl)c(Cl)c1	CHX counter 24, Pf growth 96h 0.47µM, Pf growth 48h 12µM
COc1ccc(NC(=O)Nc2cc(C)ccc2F)cc1	CHX counter 26 (no result: Pf growth 48h)
CCS(=O)(=O)N1CCc2cc(C(=O)Nc3cc(OC)c(Cl)cc3OC)ccc21	none (no result: CHX counter, Shiga inhibitor, Pf growth 96h, Pf growth 48h)
COCCn1nnnc1C(c1cc2cc(C)ccc2[nH]c1=O)N1CCCCCC1 (stereo not given)	none (no result: HCMV inh)
COc1ccc(NC(=O)COC(=O)c2c3c(nc4ccccc24)CCCC3)cc1	Pf growth 96h inconclusive, Pf growth 48h inconclusive
COc1ccccc1N1CCN(C2CCCN(Cc3cc(F)cc(F)c3)C2)CC1 (stereo not given)	Pf growth 96h inconclusive, Pf growth 48h inconclusive
